Screening results (PubChem)
Only some compounds are listed: those with a hit (about 3% of all), similar ones and a draw of the others.
SENP7 block = blocks the human protease SENP7 | 330,000 tested, 1.5% active | recombinant SENP7, Z-RLRGG-aminoluciferin luminescence, 40 min | inhibition, % at 5 µM | Q9BQF6;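 active = inhibition above about 50% at the single test dose, limit read from the data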;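 also: plate controls were DMSO with enzyme for no effect and no enzyme buffer wells for full effect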
SENP6 inh = blocks the human protease SENP6; Q9GZR1; inhibition, % at 10 µM; 330,000 tested, 1.8% active; Recombinant SENP6 catalytic domain, aminoluciferin luminescence; AID 2599;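 active = inhibition above about 50% at the single tested dose, limit read from the data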;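 also: plate controls were DMSO wells with enzyme for no effect and DMSO wells lacking enzyme for full effect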
Target sequence (Q9GZR1 628-1112 limits assumed): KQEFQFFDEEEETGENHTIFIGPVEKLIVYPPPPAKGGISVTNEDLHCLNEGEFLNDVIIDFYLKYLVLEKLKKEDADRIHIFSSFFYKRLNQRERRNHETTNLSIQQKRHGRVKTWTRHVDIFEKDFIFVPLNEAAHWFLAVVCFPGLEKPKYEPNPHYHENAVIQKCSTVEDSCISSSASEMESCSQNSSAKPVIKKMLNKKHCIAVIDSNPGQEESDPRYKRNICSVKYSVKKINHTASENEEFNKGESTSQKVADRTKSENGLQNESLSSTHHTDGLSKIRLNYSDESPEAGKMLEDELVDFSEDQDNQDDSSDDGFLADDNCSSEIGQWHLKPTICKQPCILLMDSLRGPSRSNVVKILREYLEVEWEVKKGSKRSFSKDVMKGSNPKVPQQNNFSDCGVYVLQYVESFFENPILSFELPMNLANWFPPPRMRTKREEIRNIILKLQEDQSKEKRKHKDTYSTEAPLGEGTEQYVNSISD
C8 TRAIL sens = caspase-8 TRAIL sensitization. AID 624354. NB7+C8 cells + TRAIL, ATPlite viability luminescence. inhibition (viability loss, TRAIL sensitization), % at 10 µM. 360,000 tested, 1% active;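 active = compounds causing at least 50% loss of cell viability in the single-dose screen, relative to plate controls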
SENP8 block-1 = SENP8 protease inhibition; AID 2540; purified SENP8, Z-RLRGG-aminoluciferin cleavage, luminescence; 330,000 tested, 1.2% active; inhibition, % at 10 µM; in the data active = inhibition above about 50%
Target sequence (Q96LD8 whole entry, looked up): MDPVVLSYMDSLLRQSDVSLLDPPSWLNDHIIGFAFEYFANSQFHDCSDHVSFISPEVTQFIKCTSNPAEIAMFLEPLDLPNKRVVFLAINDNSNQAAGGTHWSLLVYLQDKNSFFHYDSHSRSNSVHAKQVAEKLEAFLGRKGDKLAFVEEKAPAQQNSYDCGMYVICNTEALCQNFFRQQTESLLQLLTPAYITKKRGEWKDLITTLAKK
PPC-1+TRAIL kill = kills PPC-1 cancer cells in the presence of TRAIL. PPC-1 cells + TRAIL, ATPLite viability luminescence. cell killing (% activity), % at 4 µM or 5 µM. 220,000 tested, 0.41% active;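 active = cell killing above 50% in the first pass at 4 µM, then a duplicate retest at 5 µM averaging 50% or more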;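 also: plate controls were cells with TRAIL plus DMSO for no effect and medium-only wells lacking cells for full effect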
SENP8 block-2 = inhibitors of human SENP8 protease; 360,000 tested, 0.64% active; inhibition, % at 20 µM; Q96LD8; recombinant SENP8, Nedd8 substrate fluorescence; in the data active = inhibition mostly above about 40%, no sharp cut-off; inactive = mostly below about 27%
SENP8 confirm = human SENP8 inhibition, confirmed | shares compounds with SENP7 block | Recombinant SENP8, Z-RLRGG-aminoluciferin luminescence, 60 min | inhibition, % at 12.5 µM | 6,200 tested, 40% active | AID 488912;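 active = mean inhibition across replicates above about 50%, limit read from the data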
SENP6 conf = human SENP6 inhibition, confirmed. recombinant SENP6, Z-RLRGG-aminoluciferin luminescence. AID 488915. 6,200 tested, 58% active. shares compounds with SENP7 block. inhibition, % at 12.5 µM
SENP7 conf = confirmation of human SENP7 protease inhibitors. shares compounds with SENP7 block. recombinant SENP7, Z-RLRGG-aminoluciferin luminescence, 40 min. inhibition, % at 12.5 µM. 6,200 tested, 69% active
Casp3 SENP sel = caspase-3 inhibition (SENP selectivity assay); shares compounds with SENP7 block; purified caspase-3, Z-DEVD-aminoluciferin luminescence, 60 min; inhibition, % at 12.5 µM; 6,200 tested, 60% active; AID 488918;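 active = mean inhibition above about 50%, limit read from the data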;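 also: plate controls were enzyme with DMSO for no effect and wells without caspase-3 for full effect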
SENP luc ctr = luminescence interference (SENP counter-screen) | Pre-incubated SENP8/Z-RLRGG-aminoluciferin, luciferase luminescence interference | 6,200 tested, 39% active | AID 488919 | shares compounds with SENP7 block | inhibition, % at 12.5 µM;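 active = mean inhibition above about 50% when retested at one dose, limit read from the data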;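 also: plate controls were DMSO wells with completed reaction for no effect and substrate without enzyme for full effect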
Active calls of the source: *; i = inactive; x = not tested or not shown.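 The calls were made as follows, unless noted: active = mean inhibition above about 50% in the one-dose retest (limit read from the data); inactive = the rest.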

SMILES	SENP7 block	SENP6 inh	C8 TRAIL sens	SENP8 block-1	PPC-1+TRAIL kill	SENP8 block-2	SENP8 confirm	SENP6 conf	SENP7 conf	Casp3 SENP sel	SENP luc ctr
O=C(NC(=S)NCC1CCCO1)c1ccc([N+](=O)[O-])cc1 (stereo not drawn)	3.4	-8.7	-2.3	-8.6	20.5	10.0	x	x	x	x	x
Cc1ccc(OCCNC(=O)Cc2ccc(S(=O)(=O)N3CCOCC3)s2)cc1	1.3	7.7	-7.4	0.9	x	-11.8	x	x	x	x	x
Cc1ccc(/C(N)=N/OC(=O)c2ccc(C)cc2Cl)cc1	85.1*	80.5*	70.5*	70.3*	62.1*	10.3	62.7*	63.2*	88.6*	56.9*	24.6
N#Cc1c(-n2cccc2/C=N/O)sc2c1CCCC2	-8.7	10.8	13.4	-7.7	10.7	17.6	x	x	x	x	x
Cn1c(CNc2ccc(Br)cc2)nc2ccccc21	71.6*	69.6*	29.3	59.0*	x	9.0	-3.4	63.4*	86.6*	62.7*	70.1*
N/C(=N\OC(=O)c1ccc(Br)cc1)c1ccncc1	62.1*	58.5*	-9.9	25.9	22.3	14.4	34.9	40.1	70.9*	67.9*	49.0
CCO/C=C1/C(=O)N(c2ccccc2OC)C(=O)c2ccccc21	30.8	34.8	-2.6	16.2	-5.6	-413.7	x	x	x	x	x
COc1ccc(-c2nc(-c3ccc(Br)o3)no2)cc1	69.7*	49.3	41.2	25.1	28.6	3.5	6.1	11.6	10.7	27.2	8.7
O=C(CCNC(=O)c1ccc(Cl)cc1)Nc1c(F)c(F)cc(F)c1F	-1.6	-22.7	-1.1	-12.4	2.0	17.3	x	x	x	x	x
C(=N\Nc1nc2ccccc2[nH]1)/c1ccncc1	0.1	1.7	8.5	-9.7	33.3	-14.6	x	x	x	x	x
c1ccc2c(c1)oc1c(Nc3ccc4c(c3)OCO4)ncnc12	58.8*	13.2	-1.9	13.0	28.4	-186.8	-8.8	4.4	10.2	19.1	6.7
COc1ccc2c(c1)CC/C(=C\Nc1ccc3c(c1)OCO3)C2=O	53.7*	60.9*	51.9*	61.1*	12.9	-103.7	3.3	59.6*	48.8	10.4	13.6
CCOP(=O)(OCC)c1ccc2c(c1)C(=O)c1ccccc1CC2	-0.2	-1.9	8.9	-4.8	x	-0.3	x	x	x	x	x
CCOc1cc2c(C#N)c(N(CC)CC)nc(N)c2c(N)n1	45.2	72.3*	6.3	5.2	x	i	-2.1	0.8	2.9	9.6	5.6
C/C(=N\Nc1ccc([N+](=O)[O-])cc1)c1ccco1	69.8*	74.3*	0.2	57.9*	31.6	-20.4	26.7	50.6*	83.5*	45.8	15.6
COc1ccc(/C=C2\COc3ccccc3C2=O)c(OC)c1	-27.3	2.7	0.3	-37.0	x	-7.2	x	x	x	x	x
COc1cccc(NC(=O)c2ccc3c(c2)OCCO3)c1	97.3*	93.9*	86.7*	94.2*	x	10.6	97.0*	97.7*	101.8*	97.3*	95.9*
CC(C)(C)c1ccc(C(=O)Nc2ccc([N+](=O)[O-])cn2)cc1	12.3	-38.4	10.8	-18.8	27.2	19.9	x	x	x	x	x
Cc1ccc(S(=O)(=O)N2c3ccccc3OC(C(=O)OC(C)(C)C)(C(=O)OC(C)(C)C)C2CC(=O)c2ccccc2)cc1 (stereo not drawn)	x	x	8.2	x	x	16.2	x	x	x	x	x
CCC(Cc1c(I)cc(I)c(N)c1I)C(=O)O (stereo not drawn)	2.2	5.1	4.5	-2.6	x	4.5	x	x	x	x	x
Fc1ccc(-n2nnc(-c3nccs3)n2)cc1	91.3*	88.3*	26.0	86.8*	29.8	17.6	87.5*	91.8*	100.5*	96.2*	67.1*
COc1cc(CNc2ccc(O)cc2)cc(Br)c1OCc1ccccc1F	60.0*	22.6	22.8	-5.3	10.6	18.7	0.7	4.2	-2.7	-2.0	1.4
Cc1ccc(Nc2nc3ccccc3s2)c(C)c1	78.9*	7.2	55.1*	62.4*	36.8	16.6	77.0*	73.3*	91.4*	54.0*	66.9*
CC(=O)Nc1cccc(NC(=O)c2ccc(COc3ccccc3)cc2)c1	13.1	2.1	12.3	-7.6	x	13.0	x	x	x	x	x
Brc1ccc(-c2nnc(-c3ccccc3Br)o2)cc1	73.7*	63.9*	39.0	70.2*	28.7	3.2	18.0	18.1	24.7	27.9	15.1
SMILES	SENP7 block	SENP6 inh	C8 TRAIL sens	SENP8 block-1	PPC-1+TRAIL kill	SENP8 block-2	SENP8 confirm	SENP6 conf	SENP7 conf	Casp3 SENP sel	SENP luc ctr
Cc1sc2nc(-c3ccccc3)oc(=O)c2c1C	91.5*	46.5	5.1	75.6*	11.1	1.5	62.4*	62.7*	64.4*	68.9*	33.6
NC(=O)c1c(NC(=O)c2ccc(F)cc2)sc2c1CCC2	11.1	31.1	35.2	-4.9	x	-146.9	x	x	x	x	x
O=C(NCc1ccc(F)cc1)c1cc(C2CCCCN2C(=O)CCCc2ccccc2)on1 (stereo not drawn)	x	x	-1.1	x	x	9.6	x	x	x	x	x
Cc1ccc(S(=O)(=O)N2CCOCC2)cc1C(=O)OCC(=O)c1c(N)n(C)c(=O)n(C)c1=O	3.0	-15.1	-1.9	-2.1	x	2.3	x	x	x	x	x
Cc1ccc(C)c(NC(=O)c2cc3ccccn3n2)c1	33.3	56.1*	20.0	27.3	5.4	3.9	35.4	36.4	73.6*	71.8*	59.5*
COc1ccccc1-c1csc(C(NC(C)=O)c2ccc(F)c(F)c2)n1 (stereo not drawn)	x	x	3.4	x	x	9.9	x	x	x	x	x
CC(C)Oc1ccc(NC(=O)Oc2ccccc2)cc1	-0.8	88.0*	2.7	79.9*	13.7	12.6	0.8	100.0*	103.4*	98.4*	93.5*
O=C(NN/C(=N/S(=O)(=O)c1ccc(Cl)cc1)c1ccccc1)c1cccc(Cl)c1	84.7*	86.3*	23.3	71.0*	x	19.6	50.7*	64.0*	87.1*	63.0*	38.5
O=C(Nc1sc2c(c1C(=O)O)CCCCC2)c1cccs1	71.4*	96.4*	21.8	95.2*	48.9	-60.6	97.7*	98.5*	101.8*	94.5*	96.3*
Nc1ccccc1-c1nc2ccccc2s1	59.1*	76.1*	-23.7	54.2*	-9.6	-436.7	60.9*	83.0*	96.5*	55.3*	44.0
O=C(O)c1cc(N=Nc2c(O)[nH]c3ccc([N+](=O)[O-])cc23)ccc1Cl	49.4	54.2*	3.3	64.8*	x	30.5	44.3	25.4	20.8	27.8	37.8
COc1ccc(OC)c(C2CC(=O)N3CN(c4ccc(C)c(Cl)c4)CSC3=C2C#N)c1 (stereo not drawn)	11.2	3.7	10.1	7.5	-10.3	6.4	x	x	x	x	x
